# Measured values from PubChem BioAssay AID686979 (National Center for Advancing Translational Sciences (NCATS), 2013).
# Screen size: about 420,000 compounds; about 50,000 (12%) were called active. About 26% were inconclusive and are not listed. Calls come from the whole dose curve; as a rule, active = well fitted inhibition curve with a large enough effect; inconclusive = small, poorly fitted or top-dose-only effect; inactive = flat fitted curve, though single readings scatter. Many of the other results were omitted from the sample, so actives are more common in it than they were.
# Experiment: qHTS for Inhibitors of human tyrosyl-DNA phosphodiesterase 1 (TDP1): qHTS in cells in presence of CPT; note: nearly all actives have a fitted effect of over 55% in size
# Details: chicken DT40 Tdp1-/-;hTDP1 cells + 20 nM CPT, ATP luminescence, 48 h; series mostly up to 46.2 µM; activity change, negative = growth inhibition: at the top concentration
# How it was run: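 Chicken DT40 Tdp1-/- cells stably complemented with human TDP1 were seeded at 400 cells/well in medium containing 20 nM camptothecin, exposed to pin-transferred compounds, and grown at 37 °C for at least 48 hr. Viability was read as ATP luminescence.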
# % is set by controls: 0 for no effect and ±100 for the full control effect; potency is the fitted concentration of half-maximal effect.
Compound,"activity change, negative = growth inhibition",Potency
c1csc(CN2CCCC3(CCNCC3)C2)n1,0.355% (inactive),
Cc1ccc(C(C)C)c(OCC(=O)N2CCN(CC(=O)N3CCOCC3)CC2)c1,1.32% (inactive),
CCC1(C)CC(CCNCc2ccc(N(C)C)cc2)(c2ccc(F)cc2)CCO1 (stereo not drawn),,16.4 µM (active)
CN(C)P(=S)(Nc1ccccc1)C(Cl)(Cl)Cl (stereo not drawn),-3.66% (inactive),
CCN(CC)C(=O)Oc1ccc(NC(=O)N2CCOCC2)cc1,-13% (inactive),
Cc1ncsc1CCCl,,inactive
COc1ccccc1C(=O)N[C@@H]1c2ccccc2C2(CCN(Cc3nc(C(C)C)cs3)CC2)[C@H]1O,,2.06 µM (active)
CC(=O)OC1C2CCC3C1(CC(O)[C@@]1(O)[C@@H](CC(O)C1(C)C)[C@]3(C)O)C[C@@]2(C)O (stereo partly drawn),7.13% (inactive),
Clc1cccc(Cl)c1Cl,-1.37% (inactive),
O=C(O)C1CSC(c2cccnc2)N1 (stereo not drawn),1.64% (inactive),
CN(C)C(=O)Oc1ccc2c(c1)O/C(=C\c1ccccc1)C2=O,-6.72% (inactive),
Cc1ccc(-n2c(O)c(C=NCC3CCCO3)c(=O)[nH]c2=O)c(C)c1 (stereo not drawn),-8.29% (inactive),
COc1ccc2cc1Oc1ccc(cc1)C[C@H]1c3cc(c(OC)cc3CCN1C)Oc1c(O)c(OC)cc3c1[C@H](C2)N(C)CC3,,8.2 µM (active)
COc1cc2c(cc1OC)[C@@H]1C(=O)c3ccc(O)c(CC=C(C)C)c3OC1CO2 (stereo partly drawn),2.99% (inactive),
O=C1NC(=O)C(CCc2ccccn2)(Cc2cccc(Cl)c2Cl)C(=O)N1c1ccc(Br)cc1 (stereo not drawn),-15% (inactive),
CCC1(CC(C)c2ccccc2)C(=O)NC(=O)NC1=O (stereo not drawn),-0.717% (inactive),
C=CCN1C(=O)NC(=O)/C(=C/c2ccc(OCC(=O)Nc3ccc(C)cc3)cc2)C1=O,1.34% (inactive),
COC1C(O)C(C)OC(OC2CCC3(C=O)C(CCC4C3CCC3(C)C(C5=CC(=O)OC5)CCC43O)C2)C1O (stereo not drawn),,0.206 µM (active)
Cc1cc2n(n1)C(c1cc(C(C)(C)C)c(O)cc1O)Nc1ccccc1-2 (stereo not drawn),,14.6 µM (active)
CC(C)C(N)C(=O)OCCOCn1cnc2c(=O)[nH]c(N)nc21 (stereo not drawn),,2.06 µM (active)

Compound,"activity change, negative = growth inhibition",Potency
COc1ccccc1NC(=O)N1C[C@@H]2C[C@@H](C1)c1cccc(=O)n1C2,1.17% (inactive),
COC(=O)C[C@H]1CC[C@H]2NC[C@@H](O)COC[C@@H]2O1,0.913% (inactive),
O=C(Nc1ccc(Cl)cc1C(=O)c1ccccc1)c1cc(Cl)cc(Cl)c1,-9.22% (inactive),
COC(=O)C(c1ccccc1)N1CCCCCC1 (stereo not drawn),-14.3% (inactive),
C=CCN(CC=C)C(=O)Nc1ccc(OCC)cc1,12.3% (inactive),
CNC(=S)N/N=C1\C2CN3CCN(C2)CC1(c1ccccc1)C3,-7.02% (inactive),
COc1cc(-n2c(=S)[nH]c3ccc(C)cc3c2=O)c(Cl)cc1Cl,,8.2 µM (active)
CC(=O)c1c(O)c(C)c(O)c(Cc2c(O)c3c(c(C(=O)/C=C\c4ccccc4)c2O)OC(C)(C)C=C3)c1O,,13.3 µM (active)
COc1cc(C(c2c(O)c3ccccc3oc2=O)c2c(C)n(C)n(-c3ccccc3)c2=O)ccc1O (stereo not drawn),,inactive
O=S(=O)(O)C(F)(F)C(F)(F)C(F)(F)C(F)(F)F,13.6% [at 92.5 µM] (inactive),
CCOC(=O)C(O)(c1ccc(N)c(OC)c1)C(F)(F)F (stereo not drawn),1.36% (inactive),
CCN(CC)c1ccc([N+](=O)[O-])c2cccnc12,15.9% (inactive),
CC1C(=O)OC2CCN3CC=C(COC(=O)C(C)(O)C1(C)O)C23 (stereo not drawn),,5.8 µM (active)
C[C@]12CCC3C(CC[C@H]4C[C@@H](O)CC[C@]34C)C1C[C@@H](O)[C@H]2O (stereo partly drawn),10.8% (inactive),
COC(=O)C1=C(c2ccc(-c3ccccc3)c(F)c2)C[C@@H]2CC[C@H]1N2C(=O)NCc1ccc(F)cc1,,16.4 µM (active)
COc1ccccc1-n1c(O)c(C=NC2CC2)c(=O)[nH]c1=O,-2.73% (inactive),
Cn1c(O)c(C=NCCCC(=O)O)c(=O)n(C)c1=O,2.87% (inactive),
CCOC(=O)c1cccc(C2=C(CNC(=O)c3ccncc3)[C@H]3CC[C@@H](C2)N3Cc2ccccc2)c1,-27.1% (inactive),
COP(=O)(OC)C(NC(=O)c1ccc(C)cc1)C(Cl)(Cl)Cl (stereo not drawn),8.53% (inactive),
O=C(c1cc(-c2ccncc2)nc2ccccc12)N1CCC2(CC1)OCCO2,-29.2% (inactive),

Compound,"activity change, negative = growth inhibition",Potency
CC(C)c1ccc(-n2c(O)c(/C=N/N3CCOCC3)c(=O)[nH]c2=S)cc1,2.61% (inactive),
CC(Cc1ccccc1)NCCC(c1ccccc1)c1ccccc1 (stereo not drawn),,9.2 µM (active)
CCOc1cccc(=NC2CCCCC2)c2c(C)[nH]c(C)c12,,5.8 µM (active)
CCOC(=O)c1c(N)n(CCN2CCOCC2)c2nc3ccccc3nc12,-6.44% (inactive),
O=C(O)/C=C/c1ccc2c(c1)OCO2,-82.7% (inactive),
C=CC12CN(C)[C@@H]3C4CO[C@H](C[C@H]41)[C@]1(C(=O)Nc4ccccc41)[C@@H]32 (stereo partly drawn),8.01% (inactive),
Fc1cccc(F)c1CN1CCN(Cc2c(F)cccc2F)CC1,2.75% (inactive),
CCC1(c2ccccc2)C(=O)NC(=O)N(C)C1=O (stereo not drawn),13.2% (inactive),
CCc1ccc(N(CC)C(=O)CCn2cnc3onc(-c4ccc(F)cc4)c3c2=O)cc1,,16.4 µM (active)
O=C1C2(Cl)C3(Cl)C4(Cl)C(Cl)(Cl)C5(Cl)C3(Cl)C1(Cl)C5(Cl)C24Cl (stereo not drawn),,18.4 µM (active)
Cc1ccc(OC(=O)N(C)C[C@@H]2OCc3cnnn3CCCC(=O)N([C@H](C)CO)C[C@@H]2C)cc1,1.63% (inactive),
CC(=O)C12CC(C)=C(C)CC1CC1C3CCC4=CC(=O)CCC4(C)C3CCC12C (stereo not drawn),,13 µM (active)
Cc1cc(C)cc(C(=O)N(CCc2ccccc2)C2=CC3CCC(C2)N3C)c1 (stereo not drawn),,20.6 µM (active)
COC1CC(OC2CC[C@@]3(C=O)C4CC[C@]5(C)C(C6=CC(=O)OC6)CC[C@@]5(O)C4CC[C@]3(O)C2)OC(C)C1O (stereo partly drawn),,1.3 µM (active)
O=C(CN1CCCCC1)Nc1ccc(Br)cc1C(=O)c1ccccc1Cl,-26.2% (inactive),
c1ccc2sc(SNC3CCCCC3)nc2c1,-13.8% (inactive),
O=C(O)CCn1cc(C=C2C(=O)NC(=S)NC2=O)c(-c2cccc(Br)c2)n1,1.42% (inactive),
CC(Cc1cccs1)NCc1ccc(Cl)cc1 (stereo not drawn),-21% (inactive),
